This is an account of results in PubChem BioAssay (NCI).

“And” between values parts separate entries of the source, which are not always exact repeats. Equal entries are not always repeated. About 83,000 compounds went through this panel and 20% of them were active in at least one assay; those are over-represented in the sample as a whole.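 Results are percent growth after 48 hours of single-concentration exposure. 100 means growth as in untreated cells, lower positive values show inhibition; negative values down to -100 show cell death.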 The source made the active and inactive calls. How the source made its calls: active means growth percent below 10; inactive means the rest.

The assay concerns HL-60(TB) leukemia. As to the kind of experiment: NCI-60 one-dose screen, 48 h (100 = growth as untreated, 0 = no growth, -100 = all killed). To be noted: 10 µM unless noted.
`COc1ccc(/C(C)=C(\c2ccc(Cl)cc2)c2ccc(OCCN3CCCCC3)cc2)cc1F`: the growth was -14% (active).
The same measure for `O=C(c1cc2ccccc2o1)c1nn(-c2ccccc2)/c(=N/N=Cc2cn(-c3ccccc3)nc2-c2cc3ccccc3oc2=O)s1`: 98.2% (inactive).
The value for `O=C(/C=C/c1ccccc1)Oc1ccc(/C=C/c2cc(OC(=O)/C=C/c3ccccc3)cc(OC(=O)/C=C/c3ccccc3)c2)cc1` was 93% (inactive); that for `Cn1c(I)c(C#C[Si](C)(C)C)c(=O)n(C(=O)c2ccccc2)c1=O` was -59% (active); that for `COc1cc(-n2nc(C(=O)Nc3ccc(C(=O)O)cc3)nc2-c2ccccc2)cc(OC)c1OC` was 103% (inactive).
Consider `COc1cc(CSc2nc3ccc(Cl)cc3c(=O)n2Cc2ccccc2)cc(OC)c1OC`, for which the growth is 14.7% (inactive).
As for `CN(C)CCOC(=O)C(C)(C)C`, the growth is 89.7% (inactive).
The same measure for `Cc1ccc(C(C(N)=O)C(C(N)=O)c2ccccc2)cc1` (stereo not given): 84.7% (inactive); for `COc1ccc(-c2nc(-c3nc4ccc(F)cc4[nH]3)cc3c2[nH]c2ccccc23)cc1`: 26.1% (inactive); for `COC(C(=O)[C@@H](O)[C@@H](C)O)[C@@H]1Cc2cc3cc(O[C@H]4C[C@@H](O[C@H]5C[C@@H](O)[C@H](O)C(C)O5)[C@H](O)C(C)O4)cc(O)c3c(O)c2C(=O)[C@H]1O[C@H]1C[C@@H](O[C@H]2C[C@@H](O[C@H]3C[C@@H](OC)[C@H](O)C(C)O3)[C@@H](O)C(C)O2)[C@H](O)C(C)O1` (stereo not given in full): 81.5% (inactive).
On to `CCC(=O)Oc1ccc(OCc2ccccc2)cc1`, for which the growth was 35.9% (inactive) and 84.2% (inactive).
The value for `CC(C)=NNc1ccc([N+](=O)[O-])cc1[N+](=O)[O-]` was 57.5% (inactive); that for `c1ccc(-c2cn3ccnc3c(-c3ccc4ncn(C5CCCCC5)c4c3)n2)cc1` was 32.9% (inactive).
The same measure for `COC(=O)c1ccc2[nH]c(O)c(C(=Nc3ccc(N(C)C(=O)CN4CCN(C)CC4)cc3)c3ccc4c(c3)OCO4)c2c1`: -34.9% (active).
On to `CN(C)C1CCN(C(=O)c2ccc(NC(=O)Nc3ccc(-c4nc(N5CCOCC5)nc(N5CCOCC5)n4)cc3)cc2)CC1`, for which the growth is 1.8% [2.5 µM] (active).
The value for `NC(CSSCC(N)C(=O)O)C(=O)O` (stereo not given) was -12.8% (active); that for `Oc1ccc(CCn2c(O)c(/C=C3\CN=c4ccccc4=N3)sc2=S)cc1` was 19.5% (inactive).
The same measure for `CCN1CCN(c2nc(NCCNc3ccnc4cc(Cl)ccc34)c3ccccc3n2)CC1`: -67.1% (active); for `CC1(C)NCCC[C@]2(C)[C@H]3CC[C@@H]4[C@H]5[C@H](C(=O)/C=C/c6ccccn6)CC[C@]5(CO)CC[C@@]4(C)[C@]3(C)CC[C@@H]12`: -31.8% (active); for `CCCC(=O)Oc1ccc(/C(=C(\C)c2ccc(OC)cc2)c2ccc(OCCN3CCCCC3)cc2)cc1`: 89.6% (inactive).
The value for `Cc1ccc(C2=Nc3c(ccc4c(C)c(C)c(=O)oc34)OC2)cc1` was 98.3% (inactive); that for `CCSc1nc(Cl)c(C#N)c(-c2ccc(F)cc2)n1` was 81.3% (inactive); that for `CCCCCCCCOc1ccc(/C=N/Nc2cc(C)nc3ccc(Cl)cc23)cc1` was 13.5% (inactive).
Regarding `Cc1ccncc1NC=O`, the growth is 105% (inactive).
The same measure for `O=C(CCl)N(C1CCCCC1)C1CCCCC1`: 104% (inactive); for `Nc1nc2c(nnn2Cc2ccc(Cl)c(Cl)c2)c(=O)[nH]1`: 95% (inactive).
As for `O=C(NC[C@H](O)CN1CCc2ccccc2C1)c1cc(NC2COC2)ncn1`, the growth is 119% (inactive).
The same measure for `Cc1ccc(C(=O)/C(=C/c2ccc([N+](=O)[O-])cc2)S(=O)Cc2ccccc2)cc1` (stereo not given): 36.8% (inactive).
The value for `COc1ccc(S(=O)(=O)ON=C2C=C(C)C(=O)C(C)=C2)cc1` was 43.7% (inactive).
The value for `CN[C@]12CC3(C=CC(=O)C=C3)O[C@@]1(Cc1ccc(OC)cc1)N(C)C(=O)N2` was -3.53% (active); that for `CCN1C(=S)N(c2ccccc2)C2NC(=S)N(/N=C/C=C/c3ccccc3OC)C21` (stereo not given) was -52.9% (active).
Turning to `Cn1c(/C=C(\C#N)c2ccccc2)nc2c(N3CCOCC3)nc(Cl)nc21`, the growth was -33% (active).
The same measure for `O=C(/C(=C/c1ccc([N+](=O)[O-])cc1)SCc1ccc(F)cc1)c1ccc(Cl)cc1`: 64.2% (inactive); for `CC[C@@]1(O)C(=O)OCc2c1cc1n(c2=O)Cc2cc3c(CN(C)C)c(O)ccc3nc2-1`: -7.06% (active) and -36.1% (active); for `CNC(=O)c1ccc(C)c(-n2c(C)cc(OCc3ccc(F)cc3F)c(Br)c2=O)c1`: 61.1% (inactive) and 91% (inactive).
